What is called inhibition is the relative decrease from the control value, in per cent.

The structures appear in SMILES notation. A number with no mark means an inactive call. For some of these results: Results with a measured potency or affinity are listed apart. Active and inactive are the calls of the source. Unless noted, the rule behind the calls is not given here.

Here are results for 20 molecules from PubChem BioAssay.

A short description of assay [1]: antimalarial activity against Dd2 strain (AID 2302;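 active = growth inhibition above 50% at the single 2 µM test dose, taken to imply half-maximal potency below 2 µM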;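 note: 0% = DMSO untreated growth and 100% = chloroquine plus artemisinin killed control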). Particulars: P. falciparum Dd2 in RBCs, LDH growth readout, 72 h; at 2 µM; active compounds read high.
Assay [2] can be described thus: human hepatoma cell viability loss – ATP luminescence, cytotoxicity control for P. falciparum antimalarial project, primary screen (AID 2303;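 active = inhibition above 50%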;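 note: 0% = DMSO wells and 100% = digitonin-killed cells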). Conditions: HepG2 viability, 24-48 h, at 10 µM, active compounds read high.
For assay [3], the target named is L-lactate dehydrogenase (Plasmodium falciparum (isolate CDC / Honduras)) (UniProt Q27743). The experiment in a line: PfLDH activity inhibition – cell lysate, 3D7 strain, counter-screen for P. falciparum growth inhibition project (AID 2304).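 Note: 0% = vehicle and 100% = reference inhibitor.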 Conditions: P. falciparum 3D7 crude extract, LDH APAD/NBT absorbance; at 2 µM; active compounds read high. In general terms: Counterscreens check selectivity or assay interference.
Chain of L-lactate dehydrogenase (Plasmodium falciparum (isolate CDC / Honduras)) (Q27743 whole entry, looked up): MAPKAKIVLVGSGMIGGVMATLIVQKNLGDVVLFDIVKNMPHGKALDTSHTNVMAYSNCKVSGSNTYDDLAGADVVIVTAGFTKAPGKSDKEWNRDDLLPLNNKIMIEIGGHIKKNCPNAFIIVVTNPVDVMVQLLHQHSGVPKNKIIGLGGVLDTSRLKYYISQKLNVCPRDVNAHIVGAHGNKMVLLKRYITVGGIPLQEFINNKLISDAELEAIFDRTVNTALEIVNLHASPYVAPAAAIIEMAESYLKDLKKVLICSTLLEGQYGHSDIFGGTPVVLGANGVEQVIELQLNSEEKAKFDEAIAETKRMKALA

Assay [4] can be described thus: inhibition of 3D7 malaria parasite growth – strain 3D7 (AID 2306).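 Note: 0% = DMSO wells and 100% = chloroquine plus artemisinin control wells.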 Conditions: P. falciparum 3D7 erythrocytic growth, LDH absorbance, 72 h; at 2 µM; active compounds read high.
Assay [5] addresses Calcium-dependent protein kinase 1 (Plasmodium falciparum (isolate 3D7)) (UniProt P62344). The experiment in a line: PfCDPK1 kinase inhibitors, biochemical, TCAMS library (AID 1159585; cut-off not given, nearly all actives have IC50 up to about 0.98 µM;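 note: inhibitors leave more ATP so luminescence rises with inhibition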). Conditions: recombinant PfCDPK1, Kinase-Glo ATP depletion luminescence. In general terms: In Kinase-Glo more light means more ATP remaining.
The target in assay [6] is Plasmodium falciparum protein kinase 6 (PK6, PF3D7_1337100) (UniProt Q8IDW1). The experiment in a line: PfPK6 kinase inhibitors, biochemical, TCAMS library (AID 1159586). Particulars: recombinant PfPK6, Kinase-Glo ATP depletion luminescence.
Chain of Plasmodium falciparum protein kinase 6 (PK6, PF3D7_1337100) (Q8IDW1 1-305): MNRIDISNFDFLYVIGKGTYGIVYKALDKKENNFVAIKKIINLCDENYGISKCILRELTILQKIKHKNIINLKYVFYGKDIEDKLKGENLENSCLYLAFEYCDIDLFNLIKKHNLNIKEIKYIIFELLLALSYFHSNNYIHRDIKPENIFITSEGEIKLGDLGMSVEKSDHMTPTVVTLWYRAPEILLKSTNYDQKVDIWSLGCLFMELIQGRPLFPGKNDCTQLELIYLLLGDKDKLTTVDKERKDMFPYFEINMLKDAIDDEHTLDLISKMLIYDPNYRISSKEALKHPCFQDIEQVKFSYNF
Assay [7] addresses Protein kinase 7 (PK7), Plasmodium falciparum 3D7 (PF3D7_0213400) (UniProt Q7YTF7). The experiment in a line: inhibition of Plasmodium PK7 catalytic activity – biochemical, TCAMS antimalarial set, Kinase-Glo luminescence (AID 1159587). Conditions: recombinant PfPK7, Kinase-Glo ATP depletion luminescence.
For assay [8], the target named is Calcium-dependent protein kinase 4 (Plasmodium falciparum (isolate 3D7)) (UniProt Q8IBS5). The experiment in a line: PfCDPK4 kinase inhibitors, biochemical, TCAMS library (AID 1159588; cut-off not given, nearly all actives have IC50 up to about 0.91 µM). Conditions: recombinant PfCDPK4, Kinase-Glo ATP depletion luminescence.
Chain of Calcium-dependent protein kinase 4 (Plasmodium falciparum (isolate 3D7)) (Q8IBS5 whole entry, looked up): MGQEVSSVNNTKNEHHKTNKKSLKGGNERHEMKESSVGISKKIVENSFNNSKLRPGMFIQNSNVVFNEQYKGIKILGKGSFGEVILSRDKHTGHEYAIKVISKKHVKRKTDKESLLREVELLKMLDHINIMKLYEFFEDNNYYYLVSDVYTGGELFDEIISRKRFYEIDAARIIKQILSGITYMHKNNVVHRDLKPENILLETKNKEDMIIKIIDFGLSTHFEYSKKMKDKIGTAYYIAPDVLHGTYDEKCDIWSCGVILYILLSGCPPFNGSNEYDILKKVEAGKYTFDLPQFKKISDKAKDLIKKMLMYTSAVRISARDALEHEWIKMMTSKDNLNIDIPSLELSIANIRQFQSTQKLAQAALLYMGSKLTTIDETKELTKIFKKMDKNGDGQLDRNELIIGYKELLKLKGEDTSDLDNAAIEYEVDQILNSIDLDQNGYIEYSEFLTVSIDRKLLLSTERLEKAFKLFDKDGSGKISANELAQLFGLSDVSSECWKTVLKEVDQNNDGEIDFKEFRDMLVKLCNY

Chain of Protein kinase 7 (PK7), Plasmodium falciparum 3D7 (PF3D7_0213400) (Q7YTF7 1-343): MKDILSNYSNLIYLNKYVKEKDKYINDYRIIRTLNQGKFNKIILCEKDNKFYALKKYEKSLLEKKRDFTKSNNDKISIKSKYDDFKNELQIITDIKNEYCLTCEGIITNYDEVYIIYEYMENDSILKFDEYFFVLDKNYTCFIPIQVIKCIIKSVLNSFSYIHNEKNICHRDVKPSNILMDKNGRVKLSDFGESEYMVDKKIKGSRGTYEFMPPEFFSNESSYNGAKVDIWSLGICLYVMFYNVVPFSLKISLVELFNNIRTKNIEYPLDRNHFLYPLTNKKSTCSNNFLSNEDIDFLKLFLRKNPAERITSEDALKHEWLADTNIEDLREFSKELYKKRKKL
Chain of Calcium-dependent protein kinase 1 (Plasmodium falciparum (isolate 3D7)) (P62344 whole entry, looked up): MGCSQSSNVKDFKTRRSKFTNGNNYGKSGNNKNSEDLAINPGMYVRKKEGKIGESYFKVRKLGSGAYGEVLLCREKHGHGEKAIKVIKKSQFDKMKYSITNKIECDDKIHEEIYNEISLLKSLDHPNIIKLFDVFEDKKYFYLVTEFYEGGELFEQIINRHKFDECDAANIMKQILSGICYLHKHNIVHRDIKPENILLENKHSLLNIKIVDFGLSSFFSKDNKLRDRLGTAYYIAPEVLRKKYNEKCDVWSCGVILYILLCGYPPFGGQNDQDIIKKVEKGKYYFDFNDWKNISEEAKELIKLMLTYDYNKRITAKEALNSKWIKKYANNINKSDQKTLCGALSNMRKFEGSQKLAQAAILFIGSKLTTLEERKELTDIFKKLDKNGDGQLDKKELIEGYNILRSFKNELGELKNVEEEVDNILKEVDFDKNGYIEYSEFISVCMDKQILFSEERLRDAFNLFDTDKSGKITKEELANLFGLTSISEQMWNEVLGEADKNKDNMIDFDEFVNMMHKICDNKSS

On to `Cc1[nH]c(C)c(-c2ccc(-c3ccccc3C(F)(F)F)nc2)c(=O)c1Br`, for which the growth inhibition in assay [1] is 96% (active); in assay [4], 97% (active). Further, the inhibition in assay [2] and in assay [3] was -3% throughout. The outcome in assay [5], in assay [6], in assay [7] and in assay [8] was inactive.

For the molecule `COc1ccc(S(=O)(=O)Nc2ccc(C(=O)NCc3ccccc3C(F)(F)F)cc2)cc1N1CCN(CC2CC2)CC1`, the growth inhibition was 5% in assay [1] and 92% (active) in assay [4]. Further, the inhibition in assay [2] was 27%; in assay [3], -3%. For the same molecule, the outcome in assay [5], in assay [6], in assay [7] and in assay [8] was inactive.

`Oc1ccc(CCNc2nc(NCCCOc3ccccc3-c3cccc(C(F)(F)F)c3)nc(N3CCNCC3)n2)cc1`: the growth inhibition in assay [1] was 5%; in assay [4], 93% (active). Also, the results for the inhibition in assay [2] and in assay [3] were 24% and -1%, respectively. The outcome in assay [5], in assay [6], in assay [7] and in assay [8] was inactive.

Take `CCCCn1c(C(C)Oc2ccc(Cl)cc2Cl)nc2cc(S(N)(=O)=O)ccc21` (stereo not given): the growth inhibition in assay [1] is 45%; in assay [4], 94% (active). In addition, the inhibition in assay [2] was 24%; in assay [3] it was -2%. The outcome in assay [5], in assay [6], in assay [7] and in assay [8] was inactive.

Consider `O=C(NCCN1CCCCC1)c1ccc(CNC(=O)c2ccc(O)c(-c3ccc(Cl)c(Cl)c3)c2)cc1`, for which the results for the growth inhibition in assay [1] and in assay [4] were 68% (active) and 93% (active), respectively. The inhibition in assay [2] is 3%; in assay [3], -8%. Further, the outcome in assay [5], in assay [6], in assay [7] and in assay [8] was inactive.

For the molecule `COc1cc(F)c2ncc(C#N)c(CCN3CCC(NCc4ccc5c(c4)OCCO5)CC3)c2c1`, the figures for the growth inhibition in assay [1] and in assay [4] were 59% (active) and 97% (active), respectively. Moreover, the inhibition in assay [2] was 5%; in assay [3], -7%. Also, the outcome in assay [5], in assay [6], in assay [7] and in assay [8] was inactive.

Take `CCCCCC(C)N=C(Nc1ccc(C#N)cc1O)Nc1cccc(Cl)c1Cl` (stereo not given): the growth inhibition in assay [1] was 98% (active); in assay [4] it was 100% (active). The inhibition in assay [2] was 28%; in assay [3], -5%. For the same molecule, the outcome in assay [5], in assay [6], in assay [7] and in assay [8] was inactive.

On to `Cc1cc(NN=Cc2ccc([N+](=O)[O-])cc2)c2ccc(F)cc2n1`, for which the values for the growth inhibition in assay [1] and in assay [4] were 22% and 101% (active), respectively. Moreover, the inhibition was -3% in assay [2] and 0% in assay [3]. The outcome in assay [5], in assay [6], in assay [7] and in assay [8] was inactive.

For `Cc1cc(NC(=O)Nc2ccc(I)c(OCCN(C)C)c2)ccc1Br`, the growth inhibition in assay [1] was 42%; in assay [4], 101% (active). The inhibition in assay [2] was 18%; in assay [3], 4%. Moreover, the result in assay [5], in assay [6], in assay [7] and in assay [8] was inactive.

`COc1ccc2c(NN=CC=Cc3ccccc3)cc(C)nc2c1`: the growth inhibition was 56% (active) in assay [1] and 99% (active) in assay [4]. The inhibition was 18% in assay [2] and 2% in assay [3]. Further, the result in assay [5], in assay [6], in assay [7] and in assay [8] was inactive.

On to `COc1ccc(Nc2nccc(N3CCC(NC(=O)c4cccc(NC(C)=O)c4)C3)n2)cc1` (stereo not given), for which the figures for the growth inhibition in assay [1] and in assay [4] were 84% (active) and 92% (active), respectively. Further, the results for the inhibition in assay [2] and in assay [3] were -3% and -5%, respectively. For the same molecule, the outcome in assay [5], in assay [6], in assay [7] and in assay [8] was inactive.

Turning to `CCC[C@@H]([C@@H](Cc1ccc(C)s1)C(=O)N[C@@H](CNC(C)=O)C(=O)Nc1nccs1)N(O)C=O`, the growth inhibition in assay [1] is 96% (active); in assay [4], 97% (active). Moreover, the inhibition was -1% in assay [2] and 2% in assay [3]. Also, the outcome in assay [5], in assay [6], in assay [7] and in assay [8] was inactive.

Consider `CN(CCCN(C)c1cc(NC(=O)c2ccc(F)cc2)ccn1)Cc1cccc(O)c1`, for which the growth inhibition in assay [1] was 0%; in assay [4] it was 90% (active). Besides, the inhibition is 2% in assay [2] and 1% in assay [3]. Further, the result in assay [5], in assay [6], in assay [7] and in assay [8] was inactive.

Take `O=C(Nc1cccc(C(F)(F)F)c1)N1CCOC(CCN2CCC(c3ccccc3)CC2)(c2ccc(Cl)c(Cl)c2)C1` (stereo not given): the figures for the growth inhibition in assay [1] and in assay [4] were 69% (active) and 87% (active), respectively. Further, the inhibition in assay [2] is 15%; in assay [3], 8%. For the same molecule, the result in assay [5], in assay [6], in assay [7] and in assay [8] was inactive.

In the case of `Cc1nc2nc(N)nc(N)c2c(C)c1Cc1cccc(C(N)=O)c1`, the growth inhibition in assay [1] was -1%; in assay [4] it was 91% (active). Besides, the inhibition in assay [2] is 59% (active); in assay [3] it was 5%. For the same molecule, the result in assay [5], in assay [6], in assay [7] and in assay [8] was inactive.

As to `Cc1cc(NN=Cc2ccccc2F)c2ccccc2n1`, the growth inhibition in assay [1] is 81% (active); in assay [4], 101% (active). Also, the inhibition is 14% in assay [2] and 1% in assay [3]. The outcome in assay [5], in assay [6], in assay [7] and in assay [8] was inactive.

Regarding `COc1ccc2cc(C(=O)Nc3ccc4c(c3)CCN(C3CCC3)CC4)ccc2c1`, the growth inhibition in assay [1] was 9%; in assay [4] it was 101% (active). The inhibition in assay [2] is 34%; in assay [3], 2%. Also, the result in assay [5], in assay [6], in assay [7] and in assay [8] was inactive.

For the molecule `COc1ccc(NC(=O)c2cc(NC(=O)C3(N)CC3)c(=O)n(Cc3ccc(C(N)=O)cc3)c2)cc1`, the results for the growth inhibition in assay [1] and in assay [4] were 72% (active) and 95% (active), respectively. Also, the inhibition in assay [2] was 21%; in assay [3], 3%. Besides, the outcome in assay [5], in assay [6], in assay [7] and in assay [8] was inactive.

On to `Cn1cnc(CCNC(=O)c2cccc(-c3cccc(-c4nc5ccc(C(F)(F)F)cc5[nH]4)c3)c2)c1`, for which the values for the growth inhibition in assay [1] and in assay [4] were 45% and 100% (active), respectively. Moreover, the inhibition in assay [2] was 37%; in assay [3], 4%. In addition, the result in assay [5], in assay [6], in assay [7] and in assay [8] was inactive.

On to `O=C(N[C@@H](Cc1ccccc1)CN1CCC(Oc2ccc(F)cc2)CC1)c1ccc(OCCCN2CCCCC2)cc1`, for which the growth inhibition in assay [1] was 92% (active); in assay [4] it was 102% (active). Further, the values for the inhibition in assay [2] and in assay [3] were 38% and 3%, respectively. Moreover, the outcome in assay [5], in assay [6], in assay [7] and in assay [8] was inactive.
